Bioassay records as filed in PubChem BioAssay.
UBC9 SUMO inh = inhibitors of in vitro SUMOylation cascade, primary screen, biochemical, HTRF, uHTS; HTRF SUMOylation assay, SAE1/SAE2 + UBC9; inhibition, % at 35 µM; 0.36% of 290,000 active; in the data active means inhibition above about 50%, passing the limit was not always enough
Target sequence (P63279 whole entry, looked up): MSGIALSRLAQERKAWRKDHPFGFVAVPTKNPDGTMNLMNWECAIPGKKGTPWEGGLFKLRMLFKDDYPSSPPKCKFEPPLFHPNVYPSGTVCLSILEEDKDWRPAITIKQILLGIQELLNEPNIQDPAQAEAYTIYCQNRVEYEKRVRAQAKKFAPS
ALR inh = inhibitors of human ALR sulfhydryl oxidase, primary screen, biochemical, H2O2 detection, HRP-luminol luminescence, single point; FAD-linked sulfhydryl oxidase ALR (Homo sapiens), P55789; purified ALR, DTT oxidation; inhibition, % (test concentration not listed); 3.8% of 290,000 active;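 active means mean replicate inhibition above about 79%, with every replicate also reaching it, limit read from the data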
Target sequence (P55789 whole entry, looked up): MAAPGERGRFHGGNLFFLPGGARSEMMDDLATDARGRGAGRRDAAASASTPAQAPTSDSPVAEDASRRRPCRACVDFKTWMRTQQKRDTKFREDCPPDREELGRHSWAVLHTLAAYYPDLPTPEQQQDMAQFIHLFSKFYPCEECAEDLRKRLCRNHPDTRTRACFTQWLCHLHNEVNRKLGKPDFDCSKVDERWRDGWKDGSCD
NTR1 ag = agonists of human NTR1, primary screen, imaging, U2OS cells, beta-arrestin-GFP, high content; Neurotensin receptor type 1 (Homo sapiens), P30989; NTR1-U2OS beta-arrestin-GFP spot imaging, agonist mode; activation, % at 20 µM; 0.17% of 330,000 active;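 active means activation at or above 40% of the spot to cytoplasm intensity ratio, with at least 20 cells analyzed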
Cardio protect = cardioprotection against H2O2-induced cell death, primary screen, uHTS, H9c2 cells, ATPLite luminescence; H9c2 cardiomyocytes, H2O2 injury protection, 2 h; protection from H2O2 cell death, % at 20 µM; 0.63% of 360,000 active; AID 588492, 2011;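 active means compounds giving at least 50% protection of heart cells from peroxide-induced death in the single-dose screen, raw or plate-pattern-corrected value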
A number is an active result; 0 = inactive; - = no result given. Only some compounds are listed: those with a hit (about 3.9% of all), similar ones and a draw of the others.

SMILES | UBC9 SUMO inh | ALR inh | NTR1 ag | Cardio protect
Cc1cccc(N2CCN(C(=O)CCc3nc4ccccc4c(=O)[nH]3)CC2)c1C | - | 0 | 0 | 50.5
COc1cccc(CN2CCSCC2)c1 | 0 | 0 | 0 | 0
O=C(COc1ccccc1)N1CCN=C1c1ccccc1 | 0 | - | 0 | 0
CC(C)Cn1c(-c2cccc(S(=O)(=O)N3CCOCC3)c2)n[nH]c1=S | - | 86 | 0 | 0
CC1CCC(C(C)C)C2=C1C(C#N)(C#N)C(C#N)(C#N)C(c1ccccc1)N2 (configuration not stated) | 0 | 94.4 | 0 | 0
[O-]c1c[n+](-c2ccc(-[n+]3cc([O-])on3)cc2)no1 | 0 | 98.1 | 0 | 0
COC(=O)c1sc(-c2ccc(C(C)(C)C)cc2)cc1NC(=O)c1ccccc1C(=O)O | 0 | 91.6 | 0 | 0
CN1/C(=C/c2cccc[n+]2CCO)Sc2ccccc21 | 0 | 0 | 0 | 0
CC(=O)c1c(NCc2ccccc2)nc(=O)n(-c2ccccc2)c1C | 0 | 0 | 0 | 0
COc1ccc(C(=O)CSc2cc(C)nc3nc(C)nn23)cc1OC | 0 | 98.4 | 0 | 0
O=C(N/N=C/c1ccc(O)c([N+](=O)[O-])c1)C(O)(c1ccccc1)c1ccccc1 | 0 | 0 | 0 | 0
CCN(C(=S)NC(=O)C1CC1)c1ccccc1 | 0 | 0 | 0 | 0
CC(=O)N(C(C)=O)n1c(C)nc2sc3c(c2c1=O)CCCC3 | 0 | 96.6 | 0 | 0
COc1ccccc1NC(=O)CSc1nc(=O)n(CCN(C)C)c2c1CCCC2 | - | 0 | 0 | 0
Cc1cc(C)c(C(=O)NC2CC(C)(C)Cc3c2cnn3-c2ccccc2)o1 (configuration not stated) | 0 | 87.1 | 0 | 0
N=C(N)SCc1cn2ccccc2n1 | 0 | 97.6 | 0 | 0
CSc1ncccc1C(=O)OCC(=O)N1CCCC1 | - | 0 | 0 | 0
C/C(=N\NC(=O)c1cccnc1)c1ccc(OC2OCCOC2Oc2ccc(/C(C)=N/NC(=O)c3cccnc3)cc2)cc1 (configuration not stated) | 0 | 0 | 0 | 53.3
CCOc1cc(CNc2ccc3[nH]c(=O)[nH]c3c2)ccc1OCC(=O)NC(C)(C)C | 0 | 91 | 0 | 57
O=C(N/N=C/c1sc2ccccc2c1O)c1ccccc1 | 0 | 88.1 | 0 | 0
O=C(O)c1ccc(N/N=C/C2=C(N3CCOCC3)C(=C\c3ccccc3)/CC2)cc1 | 0 | 97 | 0 | 0
Cc1c[nH]c2cccc(OCC(CNC(C)(C)C)OC(=O)c3ccccc3)c12 (configuration not stated) | 0 | 81 | 0 | 0
Cn1c(N/N=C/c2ccccc2)nc2sc3c(c2c1=O)CCC3 | 0 | 92 | 0 | 0
C=CCOc1ccc(CNCc2cccnc2)cc1OCC | 0 | 94 | 0 | 0
CCCNC(=O)C1(C)CCN(Cc2ccc(C)c3ccccc23)C1 (configuration not stated) | - | - | - | 0
SMILES | UBC9 SUMO inh | ALR inh | NTR1 ag | Cardio protect
CCOc1ccccc1-n1nnnc1SCC(=O)NC(=O)NCc1ccco1 | 0 | - | 0 | 0
O=C(Oc1cccc(C(=S)N2CCOCC2)c1)c1ccccc1 | 0 | - | 0 | 0
C=CCC[C@@H](Cc1ccc(F)cc1)C(=O)OC[C@@H](Cc1c[nH]c2ccccc12)NC(=O)[C@@H](CC=C)CC(=O)NCCO | - | - | 0 | 0
CCN(CCNC(=O)Cn1c(=O)sc2ccccc21)c1ccccc1 | 0 | 98 | 0 | 0
COc1cccc(CN2CCN(Cc3ccco3)CC2)c1 | 0 | 0 | 0 | 0
Cc1c(NC(=O)c2ccc(C(=O)Nc3c(C)n(C)n(-c4ccccc4)c3=O)cc2)c(=O)n(-c2ccccc2)n1C | 0 | 0 | 0 | 0
COc1ccc(N2CCN(CC(O)COc3ccc(F)cc3)CC2)cc1 (configuration not stated) | 0 | 99 | 0 | 0
N#Cc1ccc(C(=O)OCC(=O)N2CCCC2)cc1 | 0 | 0 | 0 | 0
FC(F)(F)c1nnc2ccc(N3CCCCCC3)nn12 | 0 | - | 0 | 0
O=C(CSC1=NC(=O)C(c2ccccc2)C(=O)N1)Nc1ccccc1Cl (configuration not stated) | 0 | 99 | 0 | 0
CC1=NN(Cc2ccccc2)C(=O)C1C(c1ccccc1)C(C#N)C#N (configuration not stated) | 0 | 97.9 | 0 | 0
Cc1cc(=O)[nH]c2ccc(S(=O)(=O)Nc3ccc(O)cc3)cc12 | 0 | 99 | 0 | 0
CSCC[C@H](NS(=O)(=O)c1ccc(C(C)=O)cc1)c1nnc2ccccn12 | 0 | 0 | 0 | 0
COc1ccc(-c2nc(CSCC(=O)N3CCN(C)CC3)c(C)o2)cc1OC | 0 | 99 | 0 | 0
